Bioassay records (PubChem BioAssay)
SARS PLpro yeast – blocks SARS-CoV papain-like protease in a yeast assay; S. cerevisiae expressing SARS-CoV PLpro, growth rescue; Potency, µM (titrated, usually from 32.9 µM), most hits filed as activators; actives 0.19% (n = 330,000); calls by dose curve; note: nearly all actives have a fitted effect of over 55% in size
FMDV inh – foot and mouth disease virus antiviral activity. Potency, µM (titrated, usually from 57.9 µM), actives largely listed as inhibitors. actives 1.2% (n = 410,000). AID 1159524. FMDV antiviral cell-based qHTS; calls by dose curve; tested in HEK293T cells; note: read-out not given here; nearly all actives have a fitted effect of over 45% in size
LASV entry inh – Lassa virus entry inhibition | actives 1.2% (n = 300,000) | Lassa virus pseudotype entry inhibition, cell reporter | Potency, µM (series often up to 37.9 µM), most hits filed as inhibitors; calls by dose curve; tested in HEK293 cells; note: nearly all actives have a fitted effect of over 50% in size
MARV entry inh – inhibitors of Marburg virus binding or cell entry; Marburg virus pseudotyped entry inhibition, cell reporter; Potency, µM (top dose mostly 37.8 µM), usual class: inhibitors; actives 1.8% (n = 300,000); calls by dose curve; tested in HEK293 cells
HCV inh – HCV inhibition. AID 651820. Huh7.5.1 HCVcc-Cre infection, luciferase reporter, 44 h. Potency, µM (doses to about 41.8 µM), usual class: inhibitors. actives 3.4% (n = 340,000); active = well fitted inhibition curve with a large enough effect; inconclusive = small, poorly fitted or top-dose-only effect, or another doubt; inactive = no such curve, though single readings can be large or run the other way
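Compounds are dispensed onto cells plated 4 h earlier at 1,000 per well, with HCVcc-Cre virus (about 0.5 moi) added next. Following 44 h of culture, luminescent signal is measured for 15 sec after 15 min with substrate at room temperature.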
HCMV inh – inhibitors of human cytomegalovirus | HFF cells, HCMV-luciferase reporter, 72 h; stronger effect = lower value | activity change, negative = inhibition, % at 57.5 µM | actives 4.5% (n = 410,000) | AID 1259415; in the data active = activity change below about -60%; inconclusive = no clear call, values can overlap the other calls; inactive = above about -39%
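Cell-based, HFFs, 1000 cells/well, 16 h 37C; cpds in DMSO + HCMV-luc, MOI 1 PFU/cell; 72 h 37C; OneGlo luminescence after 5 min RT; norm. to buffer vs Salinomycin 10uM.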
Numbers stand for hits; . = inactive; ? = inconclusive; / = not tested or not shown; [ ] = dose if it differs, or a comment. A selection: hits, their analogues and other compounds. The true share with any hit is near 8%.

SMILES	SARS PLpro yeast	FMDV inh	LASV entry inh	MARV entry inh	HCV inh	HCMV inh
O=C(c1cnn2c(C(F)F)cc(-c3ccccc3)nc12)N1CCN(Cc2ccc3c(c2)OCO3)CC1	.	28µM	.	?	11µM	.
COc1cc(C2C(C#N)=C(N)N(N(C)C)C3=C2C(=O)CC(C)(C)C3)cc(OC)c1OC (centres undefined)	.	.	.	?	.	-82
O=C(Nc1cc(Cl)cc(Cl)c1)c1ccc(F)c(S(=O)(=O)N2CCCC2)c1	/	?	?	/	/	.
CCCn1c(=O)c2sccc2n2c(CCCC(=O)NCCOC)nnc12	/	.	.	/	/	?
Cc1ccc([N+](=O)[O-])c(Oc2ncnc3c2oc2ccccc23)c1	/	.	.	/	/	.
COc1ccc(CNC(=O)c2cc3c(C)nc4ccccc4c3o2)c(OC)c1	.	?	/	/	3.2µM	/
Cn1cc(CN2CCC(C(=O)Nc3cccc(-c4cccc(F)c4)c3)CC2)cn1	.	.	/	/	10µM	.
O=S(=O)(NCC(c1ccco1)N1CCN(c2ccccc2)CC1)c1ccccc1 (centres undefined)	/	.	.	/	/	.
CC1(C(=O)Nc2nccs2)CCN1C(=O)CC(c1ccccc1)c1ccccc1 (centres undefined)	/	.	/	/	/	-102
NC1=NC[C@H](Cc2ccc(O)cc2)N1CCC12CC3CC(CC(C3)C1)C2	.	?	/	/	.	-72.5
CCC1C/C(=C\c2cc(OC)c(OC)cc2OC)C(=O)/C(=C/c2cc(OC)c(OC)cc2OC)C1 (centres undefined)	.	?	/	/	7.1µM	/
CC(C)C1N(C(=O)N(C)C)CCN1S(=O)(=O)c1ccccc1 (centres undefined)	.	.	.	.	.	.
Cc1cccc(C)c1NC(=O)c1c(O)c2ccccc2[nH]c1=O	.	.	/	/	?	.
CCOc1cccc(NCc2cc3c(C(C)(C)C)nn(-c4ccccc4)c3[nH]c2=O)c1	.	/	.	?	12.6µM	.
COc1ccc(N2CCN(C(=O)c3cc4c(C)nc5ccccc5c4o3)CC2)cc1	.	?	/	/	?	-100
COc1cc(/C=C2\CC/C(=C\c3cc(OC)c(OC)c(OC)c3)C2=O)cc(OC)c1OC	.	?	.	?	12.6µM	.
COc1ccc(N2C(=O)N3[C@H](c4ccccc4)[C@@H](C)C[C@H]4c5ccccc5C[C@]43C2=O)cc1	/	/	/	.	/	/
CCOC(=O)C1(CC2CC2)CCN(Cc2cnc(-c3ccc(OC)cc3)nc2)CC1	.	?	.	?	?	-62
CCc1ccccc1N1CC(c2nc3ccccc3n2CCOc2ccc(Cl)c(C)c2)CC1=O (centres undefined)	/	28µM	?	?	/	-62
COc1ccc(S(=O)(=O)N2CCOCC2)cc1NC(=O)CSc1ccccc1	.	.	.	.	/	.
Cc1ccc2nc(-c3ccccc3Cl)cc(C(=O)Nc3cc(C)on3)c2c1	.	?	.	.	13µM	.
Cc1ccc(Cn2c(C)c(C(=O)NCc3cccc(C(F)(F)F)c3)sc2=O)cc1	/	.	/	/	/	.
COc1cc2c(cc1NC(=O)c1cccnc1)oc1ccccc12	.	.	?	.	3.2µM	.
Cc1sc(NC(=O)c2ccco2)c(CN2CCN(Cc3ccccc3)CC2)c1C	.	.	?	13µM	?	.
CC1CCCC(NC(=O)COC(=O)c2ccc(N(C)C)cc2)C1C (centres undefined)	.	.	?	.	2.8µM	.
SMILES	SARS PLpro yeast	FMDV inh	LASV entry inh	MARV entry inh	HCV inh	HCMV inh
CCN1C(=O)c2ccccc2Sc2ccc(C(=O)NC(C)C)cc21	.	.	/	/	.	-101.4
CCOC(=O)CSC1=NC(=O)/C(=C\c2ccc(Cl)cc2)S1	.	18µM	.	.	?	-94
Cn1nc(-c2ccc(C(=O)Nc3ccc(OC(F)(F)F)cc3)cc2)c2ccccc2c1=O	/	14µM	.	/	/	.
COc1cccc(CNc2ncnc3ccc(-c4c(C)noc4C)cc23)c1	.	.	/	/	/	.
COc1cc(=O)n2c(c1C(=O)NC(C)c1ccco1)CCN(CC=C(C)C)CC2 (centres undefined)	/	.	/	/	/	/
CN(CCO)C(=O)c1ccc(-c2nn(C)c(=O)c3ccccc23)cc1	.	.	.	?	.	.
O=C(Nc1cccc(Cl)c1)Nc1nnc(CC2=CCCCC2)s1	.	?	.	.	?	-98
COc1ccc(CC(=O)Nc2cccc(-c3nnc(-c4ccco4)o3)c2)cc1	.	?	?	?	?	?
Cc1cc(N2CCN(C)CC2)nc2ccc(NC(=S)N3CCN(c4ccc(Cl)cc4)CC3)cc12	.	.	.	.	?	?
Cc1ccc(NC(=O)Cc2n[nH]c(=O)c3ccccc23)cc1S(=O)(=O)N1CCCCCC1	.	.	?	?	10µM	-69.3
Cc1occc1C(=O)Nc1nnc(C(F)(F)F)s1	.	.	.	.	.	.
CC[n+]1c(/C=C/C=C/N(C(C)=O)c2ccccc2)sc2ccccc21	.	?	.	?	?	?
CCN(CC)c1ccc(CNc2ccc3c(c2)ncn3C(C)(C)C)cc1	.	.	.	?	.	-68
CCc1ccccc1NC(=O)CSc1nnc(COc2ccccc2Cl)o1	/	.	.	.	/	.
Cc1ccc(CCNC(=O)c2ccc(CSCc3ccccc3Cl)o2)cc1	/	.	.	/	/	.
O=C(COc1ccc(Br)cc1)Nc1ccc(NC(=O)c2ccccc2)cc1	.	.	.	.	/	-68
CC(=O)N1CCN(Cc2nc3cc([N+](=O)[O-])ccc3n2C)CC1	.	.	/	/	.	.
O=C(O)c1cc(-c2ccc(C(F)(F)F)cc2)nc2n[nH]c(-c3ccccc3)c12	/	.	.	/	/	.
CC1CCCCN1C(=O)CSc1n[nH]c(-c2ccccc2Cl)n1 (centres undefined)	/	.	.	/	/	.
CCOC(=O)CS(=O)(=O)c1nc(-c2ccc(F)cc2)cc(C(F)(F)F)n1	.	?	?	?	10µM	/
CCOC(=O)C1(Cc2cccc(OC)c2)CCN(Cc2cccc(OC)c2OC)CC1	.	?	.	?	10µM	?
CCn1c(NC(=O)c2ccc(COc3ccc(C)cc3[N+](=O)[O-])o2)nc2ccccc21	.	.	.	?	.	-63
Cc1ccc(S(=O)(=O)N(C)C)cc1NC(=O)COC(=O)c1cccs1	/	.	/	/	/	.
COc1ccc(NS(=O)(=O)c2ccc(N3CCCCC3)c(NC(=O)C(C)NC(N)=O)c2)cc1 (centres undefined)	.	.	.	.	?	.
COc1cc(C2C(C#N)=C(N)N(Nc3ccccc3)C3=C2C(=O)CC(C)(C)C3)ccc1OCc1cccc(F)c1 (centres undefined)	.	.	?	1.8µM	?	.
N#Cc1ccc(NC(=O)Nc2ccc(Oc3ccc(NC(=O)Nc4ccc(C#N)cc4)cc3)cc2)cc1	.	.	?	?	?	-82
